Screening results from PubChem BioAssay.
HP1b chromo inh = HTS for Inhibitors of HP1-beta Chromodomain Interactions with Methylated Histone Tails; Chromobox protein homolog 1 (Homo sapiens), P83916; AlphaScreen HP1-beta / biotin-H3K9me3 peptide binding; Potency, µM (highest dose often 114 µM), for inactives: top-dose activity change, negative = inhibition, actives largely listed as inhibitors; 390,000 compounds, 0.56% hits; AID 540317, 2011; further: nearly all actives have a fitted effect of over 70% in size
Target sequence (P83916 whole entry, looked up): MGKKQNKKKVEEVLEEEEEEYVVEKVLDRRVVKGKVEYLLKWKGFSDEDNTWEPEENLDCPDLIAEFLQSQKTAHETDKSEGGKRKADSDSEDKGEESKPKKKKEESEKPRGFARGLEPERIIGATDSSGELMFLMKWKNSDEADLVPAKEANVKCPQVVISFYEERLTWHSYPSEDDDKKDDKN
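HP1-beta protein (50 nM final) preincubated 30 min at room temperature with biotinylated H3(1-18)K9me3 peptide (50 nM) in PBS pH 7.4, 0.01% Tween-20, then compound added for 30 min. AlphaScreen streptavidin donor/nickel chelate acceptor beads (10 ug/mL final), 30 min dark, luminescence read.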
Sfp inh = qHTS Assay for Inhibitors of Bacillus subtilis Sfp phosphopantetheinyl transferase (PPTase) | 4'-phosphopantetheinyl transferase ffp (Bacillus subtilis), Q9F4F7 | Biochemical Sfp PPTase activity, qHTS | Potency, µM, for the others: largest response in the series, negative = inhibition, actives largely listed as inhibitors | 310,000 compounds, 3.5% hits;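 further: the enzyme is Sfp with the accession as filed and its product quenches rhodamine fluorescence; 0% = enzyme reaction without inhibitor and -100% = no enzyme wells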
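Compounds were incubated with enzyme (final 15 nM) for 15 min at room temperature before substrate addition started the reaction. Fluorescence at 525 nm excitation, 598 nm emission was recorded immediately and after 30 minutes.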
G9a block = qHTS Assay for Inhibitors of Histone Lysine Methyltransferase G9a. Histone-lysine N-methyltransferase EHMT2 (Homo sapiens), Q96KQ7. G9a H3K9 monomethylation, AlphaScreen, 2 h. Potency, µM (top dose mostly 102 µM), inactives show at the highest dose activity, negative = inhibition, hits mostly inhibitors. 350,000 compounds, 8.8% hits. AID 504332, 2011; further: on the % scale 0 is the no-effect control and ±100 the full control effect; nearly all actives have a fitted effect of over 75% in size
Target sequence (Q96KQ7 913-1193 limits assumed): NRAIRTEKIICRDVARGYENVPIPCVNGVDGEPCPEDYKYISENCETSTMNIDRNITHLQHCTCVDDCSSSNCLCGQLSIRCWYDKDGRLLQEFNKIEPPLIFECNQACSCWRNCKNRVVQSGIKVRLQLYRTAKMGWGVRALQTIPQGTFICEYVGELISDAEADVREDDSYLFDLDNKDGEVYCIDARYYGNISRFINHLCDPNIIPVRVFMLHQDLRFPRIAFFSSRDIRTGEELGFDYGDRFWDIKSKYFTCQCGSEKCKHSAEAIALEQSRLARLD
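Quantitative HTS format: methyltransferase activity on a biotin-tagged H3K9 peptide is measured by AlphaScreen, using a rabbit anti-monomethyl-H3K9 antibody with streptavidin donor and anti-IgG acceptor beads. Final levels are 20 nM enzyme, 500 nM peptide, 20 uM SAM; 2 h RT.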
JMJD2A Tudor inh = qHTS Assay for Inhibitors of JMJD2A-Tudor Domain. AlphaScreen JMJD2A-Tudor / H3K4me3 peptide binding. Potency, µM (highest dose often 114 µM), for the others: at the top dose activity change, negative = inhibition, hits mostly inhibitors. 390,000 compounds, 4.4% hits. AID 504339, 2011; further: on the % scale 0 is the no-effect control and ±100 the full control effect; nearly all actives have a fitted effect of over 50% in size
BAZ2B block = qHTS Assay for Inhibitors of BAZ2B. AlphaScreen BAZ2B-H3K14Ac peptide displacement. Bromodomain adjacent to zinc finger domain protein 2B (Homo sapiens), Q9UIF8. 360,000 compounds, 4.4% hits. Potency, µM (top dose mostly 114 µM), for inactives: at the highest dose activity change, negative = inhibition, usual class: inhibitors. AID 504333, 2011; further: on the % scale 0 is the no-effect control and ±100 the full control effect; nearly all actives have a fitted effect of over 60% in size
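AlphaScreen displacement of biotin-H3(5-23)K14Ac peptide (50 nM final) from BAZ2B (50 nM final) in PBS pH 7.4, 0.01% Tween-20; complex preformed 30 min RT, then compounds (top 110 uM) 30 min RT, beads 20 min dark.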
Starred values were filed as active, the others as inactive; ? = inconclusive; · = no result shown; [ ] = another dose, or the depositor's remark. Hits are enriched below; roughly 12% of the tested compounds scored in any of these assays. The call rests on the fitted dose curve; in most records, active means well fitted curve in the direction sought with a large enough effect; inconclusive means small, poorly fitted or top-dose-only effect, or another doubt; inactive means no such curve, though single readings can be large; an effect the other way counts as inactive or inconclusive. Potency means the concentration at half of the fitted maximal effect.

SMILES | HP1b chromo inh | Sfp inh | G9a block | JMJD2A Tudor inh | BAZ2B block
Cc1nn(C)c(C)c1S(=O)(=O)N1CCC(C(=O)NC2CCCCC2)CC1 | 14% | -1% | 10% | 5% | 4%
Cc1ccccc1NC(=O)CSc1ccc(-c2ccco2)nn1 | 11% | 22µM* | -19%[59 µM] | -26% | -34%
O=C(COC(=O)/C=C/c1ccco1)NCc1ccc2c(c1)OCO2 | 0% | 0% | 56µM* | -19% | 71µM*
Nc1ccc(C2(c3ccc(N)cc3)OC(=O)c3ccccc32)cc1 | -2% | 4% | 9% | 35µM* | -28%
CC(=O)OCC1=C(C(=O)O)N2C(=O)C(NC(=O)c3ccc(COc4c(C)cccc4Cl)o3)C2SC1 (stereo not drawn) | 10% | 63µM* | 45µM* | ? | ?
CN(C)S(=O)(=O)Oc1ccsc1C(=O)Nc1ccc(Cl)c(Cl)c1 | 73% | -2% | ? | 37%[57.1 µM] | 10%
O=C(CSc1n[nH]c(=O)[nH]c1=O)Nc1cccc(S(=O)(=O)N2CCOCC2)c1 | 32% | -7% | -23% | -17% | -2%
COc1ccc(NC2CCCN(C(=O)c3ccc4[nH]c(C)c(C)c4c3)C2)cc1OC (stereo not drawn) | -8% | 0% | · | ? | 45µM*
CC1CCCCN1C(=O)CSc1nnc(-c2cccc(Cl)c2)o1 (stereo not drawn) | 24% | · | -2%[59 µM] | -5% | 6%
COC(=O)C1=C(C)OC(N)=C(C#N)C1c1cc2cccc(C)c2nc1Cl (stereo not drawn) | · | -15% | 22µM* | · | 79µM*
O=C(Cc1ccc(-c2ccccc2)cc1)N1CCOCC1 | 9% | -4% | -1%[12.7 µM] | -20% | -2%
COc1cccc(NC(=O)C(OC(=O)c2ccccc2NS(=O)(=O)c2cccs2)c2ccccc2)c1 (stereo not drawn) | 25% | 28% | ? | -14% | -2%
CC(NC(=O)/C(=C\c1cccc([N+](=O)[O-])c1)NC(=O)c1ccco1)C(=O)O (stereo not drawn) | 34% | 79µM* | 28%[0.501 µM] | -17% | ?
c1coc(CN(Cc2ccco2)c2ncnc3c2oc2ccccc23)c1 | -5% | 28µM* | 14µM* | 40µM* | ?
O=[N+]([O-])c1ccccc1N/N=C/c1c[nH]c2ccccc12 | 13µM* | 7% | ? | 11µM* | 10µM*
CCOc1ccc(/C=N/n2c(C)nc3ccccc3c2=O)cc1 | 57% | -1% | -33%[2.33 µM] | -15% | -2%
Cc1onc(-c2ccccc2)c1C(=O)Nc1ccc(C(=O)N2CCCCC2)cc1 | 57% | 3% | · | -10% | -1%
O=C(CSc1ccc(Br)cc1)NCC(c1cccs1)N1CCOCC1 (stereo not drawn) | 36% | · | -27% | -6% | -4%
O=[N+]([O-])c1cc2oc3c(c2c(C=NCc2ccncc2)c1O)CCCC3 | ? | ? | ? | 56µM* | 35µM*
C1=C(CCNc2ncnc3c2[nH]c2ccccc23)CCCC1 | -17% | 56µM* | 56µM* | -34% | ?
Cc1ccc2cccnc2c1N | -4% | -9% | -3% | 22µM* | ?
COc1ccc(C2CC(=O)c3cc(-c4nc(-c5ccc(C)cc5)cs4)c(=O)[nH]c3C2)cc1 (stereo not drawn) | 44% | · | 1.8µM* | 1% | ?
COC(=O)c1ccc(N2NC(=O)/C(=C/c3cc(OC)c(OC)c(OC)c3)C2=O)cc1 | 19% | ? | -12%[2.33 µM] | -10% | -30%
Cc1nc(N)sc1-c1csc(Nc2ccc(S(N)(=O)=O)cc2)n1 | -3% | -15% | ? | ? | 50µM*
CC(C)c1ccc(N(CCc2ccccn2)C(=O)C(C)(C)C)cc1 | 38% | · | · | 6% | ·
SMILES | HP1b chromo inh | Sfp inh | G9a block | JMJD2A Tudor inh | BAZ2B block
COc1ccc(CCNC(=O)c2ccc(CNS(=O)(=O)c3ccc(C(C)(C)C)cc3)cc2)cc1OC | 20% | 11% | -6%[59 µM] | -15% | -7%
COC(=O)c1ccc2c(c1)c(C#Cc1ccccc1)c(-c1ccccc1)n2C | 126% | 8% | 134% | 55% | ·
O=C(NC12CC3CC(CC(C3)C1)C2)c1cncc(O)c1 | 8% | 16% | 7%[12.7 µM] | -5% | 0%
COc1cccc(/C=C2\SC(N3CCC(C)CC3)=NC2=O)c1OC | -10% | 50µM* | 28µM* | -6% | -2%
O=C(NNS(=O)(=O)c1ccccc1[N+](=O)[O-])c1cc2ccccc2cc1O | 3% | -19% | 1.6µM* | -35% | ?
COc1ccc2nc3cc(Cl)ccc3c(Nc3ccc(O)c(CN4CCN(C)CC4)c3)c2c1 | 16µM* | · | · | 32µM* | ·
O=C1C(=O)N(C2CCN(C(=O)c3ccc(F)cc3)CC2)CCN1Cc1ccc(F)cc1 | 27% | · | -3%[59 µM] | 3% | -2%
O=C(O)c1cc(N2N=C(C(F)(F)F)/C(=C/C=C/c3ccco3)C2=O)ccc1Cl | 1.6µM* | 22µM* | 2.5µM* | 1µM* | 13µM*
CC(C)N1CCN(Cc2ccc(Sc3nncn3C)o2)CC1CCO (stereo not drawn) | 20% | 21% | -35% | 0% | -1%
COc1ccc(Br)cc1S(=O)(=O)n1c([N+](=O)[O-])cnc1C | 29% | -2% | ? | -12% | -1%
O=c1ccc(-c2nc3ccccc3n2Cc2ccc(Cl)cc2)c[nH]1 | 28% | 0% | 1%[2.33 µM] | -23% | 0%
NC(=O)c1ccc(NC(=O)COC(=O)c2cccc(Oc3ccccc3)c2)cc1 | 45% | -2% | 6%[59 µM] | 5% | -11%
Cc1oc(-c2ccc3ccccc3c2)nc1CN(C)C(C)c1ccncn1 (stereo not drawn) | -6% | 22µM* | ? | ? | -30%
N#Cc1c(Sc2ncc(C(F)(F)F)cc2Cl)nsc1C/C=N\OCc1c(F)cccc1Cl | -23% | 5% | 10µM* | ? | 40µM*
CCN(CC)c1ccc(N=C2C(=O)Nc3ccccc32)cc1 | ? | ? | 6.3µM* | 16µM* | 11µM*
O=c1cc(Cc2ccccc2)[nH]c(=S)[nH]1 | 49% | -30% | ? | ? | -2%
Cc1cc(=S)c2ccccc2[nH]1 | 11% | 56µM* | 2µM* | ? | ?
OC[C@@H]1OC(O)[C@@H](O)[C@H](O)[C@H]1O (stereo partly drawn) | · | -4% | · | · | ·
COc1ccc(CCNC(=O)Cn2cc(C(=O)c3ccccc3)c(=O)c3ccc(C)nc32)cc1OC | 74% | · | 1%[59 µM] | -7% | 30%[57.1 µM]
CCOC(=O)Cn1c(C)c(Br)c(COC)c(C#N)c1=O | 8% | 7% | · | 0% | 4%
Cc1cccc(CS(=O)(=O)c2ncc(Cl)c(C(=O)Nc3nnc(C(C)C)s3)n2)c1 | 31%[57 µM] | -29% | ? | ? | ?
Cc1ccc2c(Cl)cc(Cl)c(OCC(=O)Nc3cccc(S(=O)(=O)N(C)C)c3)c2n1 | 36% | 3% | 17%[59 µM] | -1% | 5%
CCOC(=O)CN1C2=NCCCN2c2ccccc21 | 32% | 17% | 3% | -3% | -27%
CCOC(=O)c1ccc(NC2SC(=O)N(Cc3cccc(C(=O)O)c3)C2=O)cc1 (stereo not drawn) | 41% | · | 2.8µM* | -21% | -5%
COc1ccc(Nc2ccc(S(=O)(=O)N3CCCCC3)cc2[N+](=O)[O-])cc1Cl | ? | 8% | 7.1µM* | 5.6µM* | 8.9µM*
